An excerpt weighted towards active compounds, which were near 4.8% of everything screened.
ssDAF12 agonist = S. stercoralis DAF-12 activation, primary screen; HEK293 ssDAF-12/GRIP1 lit1-tk-luc reporter, luminescence; % of 3 µM dafachronic acid response; activation, % at 6.8 µM; actives 1% (n = 370,000); AID 652126;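 active = activation above the mean over all tested compounds plus 3 SD, cut at about 0.9% in these data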;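 also: 0% = DMSO-only wells and 100% = 3 µM delta7-dafachronic acid wells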
DAX1 inh-1 = DAX1 (NR0B1) inhibition, primary screen | HEK293T StAR-luciferase reporter, SF-1/DAX-1 repression relief | inhibition, % at 6.8 µM | actives 1.1% (n = 370,000) | AID 652010;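 active = inhibition above the mean over all tested compounds plus 3 SD, cut at about 3.6% in these data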;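 also: 0% = DAX-1 cells with DMSO and 100% = cells lacking DAX-1 with DMSO; higher inhibition means more luminescence from relief of DAX-1 repression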
hgDAF-12 ag = agonists of H. glycines DAF-12 nuclear receptor; HEK293 GAL4-hgDAF12 UAS-luciferase reporter, agonist luminescence; normalized to butyrate control; activation, % at 6.8 µM; actives 1.8% (n = 370,000);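 active = activation above a cutoff set at the mean of all screened compounds plus 3 SD, cut at about 10% in these data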;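 also: 0% = DMSO wells and 100% = sodium butyrate wells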
DAX1 inh-2 = inhibits human nuclear receptor DAX1 | P51843 | HEK293 Gal4-DAX1 luciferase reporter, luminescence | inhibition, % at 6.75 µM | actives 0.99% (n = 340,000) | AID 504766;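 active = inhibition above the mean over all tested compounds plus 3 SD, cut at about 4.2% in these data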;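 also: 0% = DAX1-transfected cells with DMSO and 100% = empty-vector control cells with DMSO; inhibition shows as a rise in luminescence from relieved DAX1 repression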
Target sequence (P51843 207-470 limits assumed): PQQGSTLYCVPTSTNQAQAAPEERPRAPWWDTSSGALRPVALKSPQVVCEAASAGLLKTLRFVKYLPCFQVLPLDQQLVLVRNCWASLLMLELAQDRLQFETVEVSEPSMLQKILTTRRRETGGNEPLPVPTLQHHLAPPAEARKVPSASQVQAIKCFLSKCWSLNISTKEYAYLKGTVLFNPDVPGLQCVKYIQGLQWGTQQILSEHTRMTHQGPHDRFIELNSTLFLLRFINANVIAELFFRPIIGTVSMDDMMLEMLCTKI
hcDAF12 agonist = activators of H. contortus DAF-12 nuclear receptor | actives 1.4% (n = 370,000) | HEK293 hcDAF-12 lit1-tk-luc reporter, luminescence; 0% DMSO, 100% Δ7-dafachronic acid | activation, % at 6.8 µM;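 active = activation above the mean of all tested compounds plus 3 SD, cut at about 5.5% in these data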;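 also: 100% = response to 3 µM Δ7-dafachronic acid high control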
SMARCA2 act = activators of SMARCA2 function; AID 652017; MG213 cells, MMTV-luciferase reporter, dexamethasone, overnight; actives 1% (n = 370,000); activation, % at 9.1 µM; in the data active = activation above about 7.8%;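 also: 0% = vehicle wells and 100% = reference activator wells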
The depositor's hits bear a star; x = no result given.

SMILES	ssDAF12 agonist	DAX1 inh-1	hgDAF-12 ag	DAX1 inh-2	hcDAF12 agonist	SMARCA2 act
O=C(O)c1ccc(C=NNC(=O)c2ccccc2NS(=O)(=O)c2cccs2)cc1	-1.4	3.7*	-1.9	2.4	-0.9	-1.8
COc1ccc(C(=O)N/N=C/c2ccc(N3CCOCC3)o2)cc1OC	-1.7	-0.1	-2.0	0.3	2.8	-0.1
O=C(Nc1scc(-c2ccc(F)cc2)c1C(=O)O)c1ccco1	-1.3	2.4	3.6	-0.1	0.8	-2.5
N#CC1=C(O)C(c2ccccc2)n2c1nc(=O)c1ccccc12 (stereo not given)	-0.8	0.6	2.0	7.3*	1.4	1.2
CN(C)c1nc(NNC(=O)c2ccccc2)nc(N(C)C)n1	-1.2	-0.8	-0.9	0.6	-0.2	-3.6
COC(=O)[C@]1(C#N)CC(=O)N(C(C)C)[C@@H]1c1ccccc1	-1.5	0.9	7.1	x	0.1	1.7
COc1ccc(/C(O)=C2/C(=O)C(=O)N(c3ccccn3)C2c2ccc(C(C)C)cc2)cc1 (stereo not given)	0.6	1.6	13.2*	1.5	4.0	2.0
CCOc1cc(/C=N/NC(=O)C(=O)N/N=C/c2ccc(O)c(OCC)c2)ccc1O	-0.8	0.1	-0.7	1.6	-1.9	-2.3
Cn1c(O)c(C2=c3ccccc3=NC2=O)[nH]c1=S	1.2*	0.1	1.0	0.5	4.6	5.7
CC(=O)Oc1ccc(C(=O)Nc2ccccc2C(=O)Nc2cccc(C(=O)O)c2)cc1	-1.0	0.2	0.6	5.4*	-1.4	1.6
CCN1CCN(Cc2ccc(NC(=O)c3ccc(C)c(NC(=O)C(=O)c4c[nH]c5ccccc45)c3)cc2C(F)(F)F)CC1	-0.5	1.1	3.2	1.0	2.7	0.5
Cc1ccc(N2C(=O)CC(Cn3nc(C)cc3C)C2=O)cc1 (stereo not given)	-1.1	1.2	1.3	-0.7	-0.5	-2.9
Cc1nc2c(-c3ccc(Cl)cc3)cnn2c2c1CCC2	2.1*	-0.1	3.4	-0.2	3.1	1.0
O=C(COc1ccc(Cl)cc1Cl)OCC(=O)N1CCCc2ccccc21	0.7	0.8	3.8	9.8*	4.7	0.6
COc1ccc(Nc2n[nH]c(N)c2C(N)=O)cc1	-2.1	0.9	-1.6	14.2*	0.0	-2.9
CN(C(=O)CNC(=O)c1ccccc1OCC(=O)Nc1ccc(I)cc1)c1ccccc1	-1.6	-2.5	-2.0	x	-2.1	-1.5
COc1ccccc1CC(=O)Nc1ccc([N+](=O)[O-])cc1O	-0.3	-0.3	-1.4	5.9*	1.0	-1.4
Fc1ccc(-c2nc3ccc(Cl)cn3c2Cc2cccc(F)c2)cc1	-1.0	1.4	2.0	x	0.7	-4.2
OC(c1ccccc1)c1nc(-c2ccc3c(c2)OCO3)cs1 (stereo not given)	-0.8	2.1	13.2*	x	1.3	6.0
CC(C)C(OC(=O)c1cc2c(s1)CCCCC2)C(=O)NC(N)=O (stereo not given)	-0.9	0.3	-2.1	0.7	5.8*	1.2
COc1ccc(C(=O)NC2CCCCCC2)cc1S(=O)(=O)N1CCCC1	-1.4	-0.2	-3.6	-0.7	0.1	-0.3
Cc1ccc2nc(-c3cccc(Cl)c3)c(Cc3ccccc3)n2c1	-0.2	4.2*	11.9*	x	3.4	5.5
CC(C)(C)c1cccc(N/C(=C\C(=O)c2ccccc2)c2ccccc2)c1	-0.8	0.8	3.4	x	2.2	-1.4
S=c1[nH]nc(-c2n[nH]c3c2CCC3)n1N=Cc1c[nH]c2ccccc12	-0.9	0.9	-5.0	x	-1.1	-2.9
CCOC(=O)Cn1nc(-c2ccccc2)c2cnc3ccc(C)cc3c21	0.6	0.2	1.3	1.0	6.3*	-1.8
SMILES	ssDAF12 agonist	DAX1 inh-1	hgDAF-12 ag	DAX1 inh-2	hcDAF12 agonist	SMARCA2 act
CCCNC(=O)Cn1cc(S(=O)(=O)N2CCCC2)c(S(=O)(=O)N2CCCC2)c1	-1.1	3.9*	1.9	0.8	1.5	-1.9
CC(C)(C)N1Cc2nnn(CC3CCCCC3)c2-c2ccccc2S1(=O)=O	-0.4	-0.6	-1.8	x	-2.3	1.7
Nc1nnc(/C=C/c2ccccc2Cl)s1	-0.6	0.8	11.9*	1.1	3.3	6.7
CCCC/C=C1/[C@@H](C(C)C)N(Cc2ccc3c(c2)OCO3)C2=N[C@H](c3ccccc3)CC(=O)N21	-1.1	x	1.4	x	-1.2	x
c1coc(-c2cc3nc(NCc4ccc5c(c4)OCO5)ccn3n2)c1	-0.7	-0.1	4.5	x	1.1	1.0
Cc1cccn2c(=O)c3cc(C(=O)N4CCCC(C)C4)sc3nc12 (stereo not given)	1.2*	0.8	3.2	-0.2	3.9	-1.9
O=C(N/N=C/c1cccc(OC(=O)N2CCOCC2)c1)c1cccs1	-1.1	1.0	10.9*	0.8	3.7	1.3
COC(=O)c1ccccc1NC(=O)COC(=O)c1cccnc1	-0.8	0.3	0.8	1.5	-0.5	0.4
COc1cc2c(cc1OC)CSC1C(=O)N(C)C(SC2)C(=O)N1C	-1.2	-0.2	0.3	x	-0.3	-1.5
COCC(=O)N1CCC(C(=O)NCC2COc3ccccc3O2)CC1 (stereo not given)	-0.9	0.6	-0.5	x	-1.9	-0.8
N#CCCN1CCN(S(=O)(=O)c2ccc(S(=O)(=O)NCc3ccccc3)cc2)CC1	-1.6	1.8	-1.3	5.4*	0.1	0.1
Cc1ccc(CNc2ccc3c(c2)ncn3C(C)C)cc1	-1.1	1.8	7.2	6.2*	1.5	-0.6
C=CCNC(=S)N(C)[C@H]1C[C@H]2c3[nH]c4c(-c5ccccc5)cccc4c3CCN2C(=O)[C@H]1[C@H](C)O	-0.8	-0.1	-0.5	x	-0.5	1.1
O=[N+]([O-])c1ccc(NN=CCCc2ccccc2)nc1	-0.2	1.4	12.5*	1.1	1.1	7.1
CCC1(c2ccccc2)SC(=O)NC1=O (stereo not given)	-1.3	-0.6	-3.2	4.2	-0.8	-1.1
Cc1ccc(Nc2ccc(N3CCN(c4ccc([N+](=O)[O-])cc4)CC3)nn2)cc1	-0.7	0.2	-2.5	4.5*	-1.1	-4.1
COc1ccc(CCNS(=O)(=O)CCNC(=O)c2ccccc2)cc1	-0.9	-0.6	1.1	-1.4	-0.4	-0.7
CCOC(=O)CSc1nc(Cc2ccccc2)nc2ccccc12	-0.9	-0.4	-0.9	4.3*	-2.7	1.6
COc1ccc(-c2noc(C3CCCN(C(=O)Nc4ccccc4F)C3)n2)cc1 (stereo not given)	-0.6	0.9	10.5*	-2.0	0.5	3.4
O=C(Cc1ccccc1)c1ccc(O)cc1O	-0.8	-3.1	0.8	0.2	-1.9	2.0
O=C(Nc1ccc(Cl)cc1)C1C2CCCCC21 (stereo not given)	1.2*	1.5	11.7*	0.8	3.0	1.9
